Data published in PubChem BioAssay AID1159580 (chemical genetic matrix, 2015).
Values joined by “and” are separate entries in the source; they are usually repeats but may differ in a detail not shown here. Equal entries are not always repeated. Hit rate of the full screen: of about 5,500 compounds, about 2,000 (36%) were called active. Inconclusive results (about 18%) are left out. No stated cut-off is given here; in the data, active means normalized growth mostly below about 0.91 (no sharp cut-off); inconclusive means no clear call, values can overlap the other calls; inactive means mostly above about 0.92. The list shows a part of the results.

Experiment: chemical genetic growth profiling, strain panel (AID 1159580);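 further: tested at 20 µM; growth read once vehicle control cultures reached saturation at 30 °C; 1 = growth at the plate median or of vehicle wells; lower values mean less growth of the strain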
Conditions: S. cerevisiae deletion strains, growth OD

Measured: normalized growth

NC(N)=NS(=O)(=O)c1ccc(N)cc1
inactive: locus YAL021C, strain ccr4, hits give low values 0.976 | locus YAL026C, strain drs2, hits give low values 0.991 | locus YAL030W, strain snc1, hits give low values 0.979 | locus YBL061C, strain skt5, hits give low values 0.991 | locus YBR009C, strain hhf1, hits give low values 0.981 | locus YBR021W, strain FUR4, hits give low values 1.02 | locus YBR023C, strain chs3, hits give low values 0.981 | locus YBR171W, strain sec66, hits give low values 0.994 | locus YBR229C, strain ROT2, hits give low values 1.01 | locus YBR231C, strain swc5, hits give low values 0.993 | locus YBR279W, strain paf1, hits give low values 0.986 | locus YCL011C, strain gbp2, hits give low values 0.981 | locus YCL016C, strain dcc1, hits give low values 0.983 | locus YCL029C, strain bik1, hits give low values 1 | locus YCL061C, strain MRC1, hits give low values 1.01 | locus YCL069W, strain vba3, hits give low values 0.991 | locus YCR088W, strain abp1, hits give low values 0.992 | locus YDL005C, strain med2, hits give low values 0.987 | locus YDL035C, strain GPR1, hits give low values 1.02 | locus YDL040C, strain nat1, hits give low values 0.975 | locus YDL074C, strain BRE1, hits give low values 1.04 | locus YDL101C, strain DUN1, hits give low values 1.02 | locus YDL134C, strain PPH21, hits give low values 1.01 | locus YDL185W, strain tfp1, hits give low values 1 | locus YDL192W, strain arf1, hits give low values 0.996 | locus YDR001C, strain nth1, hits give low values 0.99 | locus YDR069C, strain doa4, hits give low values 0.986 | locus YDR101C, strain arx1, hits give low values 0.995 | locus YDR137W, strain rgp1, hits give low values 1.03 | locus YDR150W, strain NUM1, hits give low values 1.02 | locus YDR159W, strain sac3, hits give low values 0.992 | locus YDR162C, strain NBP2, hits give low values 1.01 | locus YDR195W, strain ref2 0.934 | locus YDR297W, strain sur2, hits give low values 0.984 | locus YDR318W, strain mcm21, hits give low values 0.998 | locus YDR334W, strain swr1, hits give low values 0.979 | locus YDR335W, strain msn5, hits give low values 0.992 | locus YDR388W, hits give low values 0.999 | locus YDR392W, strain spt3, hits give low values 0.99 | locus YDR502C, strain sam2, hits give low values 0.997 | locus YEL003W, strain gim4, hits give low values 0.99 | locus YEL037C, strain rad23, hits give low values 0.983 | locus YEL061C, strain CIN8 (second series), hits give low values 0.974 | locus YEL061C, strain CIN8, hits give low values 1.01 | locus YER015W, strain faa2, hits give low values 0.985 | locus YER016W, strain bim1, hits give low values 0.987 | locus YER110C, hits give low values 0.993 | locus YER111C, strain swi4, hits give low values 0.993 | locus YER155C, strain BEM2 (second series), hits give low values 0.987 | locus YER155C, strain BEM2, hits give low values 1.01 | locus YER167W, strain BCK2, hits give low values 1 | locus YFR010W, strain ubp6, hits give low values 0.99 | locus YGL078C, strain dbp3, hits give low values 0.987 | locus YGL086W, strain mad1, hits give low values 1.01 | locus YGL167C, strain pmr1, hits give low values 0.987 | locus YGL173C, strain kem1, hits give low values 0.988 | locus YGL227W, strain vid30, hits give low values 0.974 | locus YGL240W, strain doc1, hits give low values 0.997 | locus YGL248W, strain PDE1, hits give low values 1.03 | locus YGL253W, strain hxk2, hits give low values 0.986 | locus YGR078C, strain PAC10, hits give low values 1.04 | locus YGR135W, strain pre9, hits give low values 0.989 | locus YGR252W, strain gcn5, hits give low values 0.963 | locus YHR013C, strain ard1, hits give low values 0.961 | locus YHR027C, strain rpn1, hits give low values 0.976 | locus YHR030C, strain SLT2, hits give low values 1.01 and 0.978 | locus YHR079C, strain IRE1 (second series), hits give low values 0.99 | locus YHR079C, strain IRE1, hits give low values 0.97 | locus YHR094C, strain hxt1, hits give low values 0.988 | locus YHR129C, strain ARP1, hits give low values 1.02 | locus YHR142W, strain chs7, hits give low values 0.988 | locus YHR200W, strain rpn10, hits give low values 0.985 | locus YIL066C, strain RNR3, hits give low values 1.03 | locus YIL073C, strain SPO22, hits give low values 0.989 | locus YIL125W, strain kgd1, hits give low values 0.989 | locus YIR030C, strain dcg1, hits give low values 0.994 | locus YJL092W, strain hpr5, hits give low values 0.991 | locus YJL095W, strain BCK1 (second series), hits give low values 0.988 | locus YJL095W, strain BCK1, hits give low values 1.05 and 0.986 | locus YJL115W, strain asf1, hits give low values 0.966 | locus YJL129C, strain trk1, hits give low values 0.984 | locus YJL134W, strain LCB3, hits give low values 1 | locus YJL154C, strain vps35, hits give low values 0.986 | locus YJL164C, strain tpk1, hits give low values 0.984 | locus YJL166W, strain qcr8, hits give low values 0.98 | locus YJL168C, strain set2, hits give low values 0.996 | locus YJL187C, strain SWE1 (second series), hits give low values 1.03 | locus YJL187C, strain SWE1, hits give low values 0.989 | locus YJR043C, strain POL32, hits give low values 1.05
